# In PubChem BioAssay AID1259421 (Broad Institute, 2018):
# Values joined by “and” are separate entries in the source; they are usually repeats but may differ in a detail not shown here. Equal values may be shown once. In all, about 6,400 compounds went through this assay and about 610 (9.5%) were called active. Rule as the data show it: active = activity change below about -70%; inconclusive = no clear call, values can overlap the other calls; inactive = above that. The full list was thinned out, with actives kept by preference. A structure can be active in one record and inactive in another.
# Assay: Toxoplasma gondii ME49Luc growth in HeLa cells, luciferase, no IFN-y, primary screen (AID 1259421)
# Conditions: T. gondii ME49Luc in HeLa, 72 h, stronger effect = lower value, concentration not given here
row,Structure (SMILES),"activity change, negative = inhibition"
1,Oc1ccc(Cl)c2cccnc12,17.5% (inactive) and 6.79% (inactive)
2,O=C(OCC(O)CO)c1ccccc1Nc1ccnc2cc(Cl)ccc12 (stereo not drawn),5.66% (inactive)
3,CC(NCCc1ccc(O)cc1)C(O)c1ccc(O)cc1 (stereo not drawn),1.92% (inactive) and 4.83% (inactive)
4,C#C[C@]1(O)CCC2C3CCC4=CC(=O)CCC4C3C(=C)CC21CC (stereo partly drawn),16.2% (inactive)
5,OC[C@@]1(O)OC[C@@H](O)[C@@H](O)[C@@H]1O,7.13% (inactive)
6,CCN(CC)c1ccc(C(=C2C=CC(=[N+](CC)CC)C=C2)c2ccccc2)cc1,-79.9% (active)
7,O=C(O)CCCN1C(=O)c2cccc3cccc(c23)C1=O,-5.26% (inactive)
8,CC(=O)O[C@H]1C[C@@]2(C)[C@@H](C[C@@H](O)C3[C@]2(C)CC[C@H]2[C@H](C)[C@H](O)CC[C@]32C)/C1=C(/CCC=C(C)C)C(=O)O (stereo partly drawn),-16.8% (inactive) and -21.5% (inactive)
9,Cc1c(Cn2ccnc2)c2ccccc2n1CCC(=O)O,13% (inactive)
10,COc1cc2nc(N3CCCN(C)CC3)nc(NC3CCN(Cc4ccccc4)CC3)c2cc1OC,-91.5% (active)
11,Cc1[nH]c(=O)c(C#N)cc1-c1ccncc1,46.4% (inactive) and 9.05% (inactive)
12,CCC(=O)O[C@@]1(C(=O)CCl)[C@@H](C)C[C@H]2[C@@H]3C[C@H](F)C4=CC(=O)C=C[C@]4(C)[C@]3(F)[C@H](O)C[C@@]21C,6.07% (inactive)
13,COc1cccc2c1C(=O)c1c(O)c3c(c(O)c1C2=O)C[C@@](O)(C(C)=O)C[C@@H]3OC1CC(N)C(O)C(C)O1 (stereo partly drawn),-89.8% (active)
14,CO[C@H]1C=CO[C@@]2(C)Oc3c(C)c(O)c4c(O)c(c5c(c4c3C2=O)NC2(CCN(CC(C)C)CC2)N=5)=NC(=O)/C(C)=C\C=C/[C@H](C)[C@H](O)[C@@H](C)[C@@H](O)[C@@H](C)[C@H](OC(C)=O)[C@@H]1C,-31.1% (inactive)
15,Cc1nc2c(c(=O)[nH]1)CSCC2,-9.85% (inactive)
16,CN(C)Cc1ccc(S(=O)(=O)n2ccc(/C=C/C(=O)NO)c2)cc1,-84.8% (active)
17,CNCC(=O)O,-1.68% (inactive)
18,COc1cc(SC)ccc1C(=O)N1CCC(Cc2ccccc2)CC1,36.5% (inactive) and 48.1% (inactive)
19,CCc1ccccc1OC[C@@H](O)CN[C@H]1CCCc2ccccc21,23.1% (inactive) and 15.7% (inactive)
20,CC(=O)N[C@@H](CSC/C=C(\C)CC/C=C(\C)CCC=C(C)C)C(=O)O,7.49% (inactive)
21,O=Nc1c(-c2c(O)[nH]c3cc(Br)ccc23)[nH]c2ccccc12,-87.9% (active)

row,Structure (SMILES),"activity change, negative = inhibition"
1,CN1C[C@H]2C[C@@H]1CN2c1cc2c(cc1F)c(=O)c(C(=O)O)cn2C1CC1,7.36% (inactive)
2,Nc1ncnc2c1ncn2[C@H]1CC[C@@H](CO)O1,1.09% (inactive)
3,CC(C)S(=O)(=O)NC[C@H](C)c1ccc(-c2ccc(CCNS(C)(=O)=O)cc2)cc1,8.52% (inactive)
4,CN(C)CCN1C(=O)c2cccc3cc(NC(N)=O)cc(c23)C1=O,5.35% (inactive)
5,Oc1cc(O)c2c(c1)O[C@H](c1ccc(O)c(O)c1)[C@H](O)[C@H]2c1c(O)cc(O)c2c1O[C@H](c1ccc(O)c(O)c1)[C@@H](O)C2,-71.6% (active)
6,COc1ccc([C@@H]2CC(=O)c3c(O)cc(O[C@@H]4O[C@H](CO[C@H]5O[C@@H](C)[C@H](O)[C@@H](O)[C@H]5O)[C@@H](O)[C@H](O)[C@H]4O)cc3O2)cc1O,5.14% (inactive)
7,N#C/C(=C/c1ccc(O)c(O)c1)C(=O)NCCCc1ccccc1,-10.8% (inactive)
8,CO[C@H]1/C=C\C=C(/C)C(=O)NC2=CC(=O)C(NCCN(C)C)=C(C[C@@H](C)C[C@H](OC)[C@H](O)[C@@H](C)/C=C(\C)[C@@H]1OC(N)=O)C2=O,-69.9% (inactive) and -80.4% (active)
9,Cc1cc(O)cc2c1O[C@](C)(CCC[C@H](C)CCC[C@H](C)CCCC(C)C)CC2,-4.66% (inactive)
10,NC(=O)c1ccc[n+]([C@@H]2O[C@H](COP(=O)(O)OP(=O)(O)OC[C@H]3O[C@@H](n4cnc5c(N)ncnc54)[C@H](O)[C@@H]3O)[C@@H](O)[C@H]2O)c1,-1.89% (inactive)
11,CSc1ccc2c(c1)C(N1CCN(C)CC1)Cc1ccccc1S2 (stereo not drawn),-82.4% (active) and -87% (active) and -85.3% (active)
12,O=C(O)[C@H](O)[C@H](O)[C@@H](O)[C@H](O)[C@H](O)CO,15.3% (inactive) and -2.15% (inactive)
13,CCCCCCCCCCCCN1CCCCCC1=O,10.1% (inactive)
14,N[C@@H]1CCCCN(c2c(F)cc3c(=O)c(C(=O)O)cn(C4CC4)c3c2Cl)C1,4.72% (inactive)
15,CC(C)n1nc(-c2cc3cc(O)ccc3[nH]2)c2c(N)ncnc21,-50.4% (inactive)
16,O=C(NC1CCCCC1)NC1CCCCC1,10.9% (inactive)
17,C[C@]12CCC3c4ccc(OC(=O)c5ccccc5)cc4CCC3C1CCC2=O (stereo partly drawn),-55.9% (inactive)
18,O=c1[nH]c(=O)n([C@H]2CC(O)[C@@H](CO)O2)cc1/C=C/Br (stereo partly drawn),8.12% (inactive)
19,CO/N=C(\C(=O)N[C@@H]1C(=O)N2C(C(=O)O)=C(CSC(=O)c3ccco3)CS[C@H]12)c1csc(N)n1,17.6% (inactive) and -30.2% (inactive)
20,OC(c1ccccc1)(c1ccccc1)C12CC[N+](CCOCc3ccccc3)(CC1)CC2,13.9% (inactive)
21,CCCCC[C@@H](O)[C@H]1C(=O)O[C@H](C)[C@@H](O)/C=C/C=C/C=C/C=C/C=C(\C)[C@@H](O)C[C@H](O)C[C@H](O)C[C@H](O)C[C@H](O)C[C@H](O)C[C@@H]1O,2.49% (inactive)

row,Structure (SMILES),"activity change, negative = inhibition"
1,CCOC(=O)[C@@H](CCc1ccccc1)N[C@H](C)C(=O)N1[C@@H]2CCC[C@H]2C[C@H]1C(=O)O,14.6% (inactive)
2,Cc1c[nH]c2ccccc12,-2.35% (inactive)
3,CCCc1c(OCCCCc2nn[nH]n2)ccc(C(C)=O)c1O,3.01% (inactive)
4,Cc1c(-c2ccc(O)cc2)n(Cc2ccc(OCCN3CCCCCC3)cc2)c2ccc(O)cc12,-80.5% (active)
5,Clc1cccc(Nc2nnc(-c3ccccc3)c3ccccc23)c1,-1.93% (inactive) and 0.598% (inactive)
6,CCOC(=O)c1cnc2oc3ccc(O)cc3c2c1-c1ccccc1,6.27% (inactive)
7,COC(=O)Nc1nc2ccc(C(=O)C3CC3)cc2[nH]1,-35.4% (inactive)
8,CC(=O)S[C@@H]1CC2=CC(=O)CC[C@]2(C)[C@H]2CC[C@@]3(C)[C@@H](CC[C@@]34CCC(=O)O4)[C@H]12,-13.5% (inactive) and -2.91% (inactive)
9,CNC(=O)c1cccc2cc(Oc3ccnc4cc(OCC5(N)CC5)c(OC)cc34)ccc12,-25% (inactive)
10,C[C@@]1(O)[C@H](O)[C@@H](CO)O[C@H]1n1cnc2c(NC3CCCC3)nc(Cl)nc21,14.8% (inactive)
11,COC12CC(COC(=O)c3cncc(Br)c3)CN(C)C1Cc1cn(C)c3cccc2c13 (stereo not drawn),13.7% (inactive)
12,CCC[C@@H]1C[C@@H](C(=O)N[C@H]([C@H]2O[C@H](SC)[C@H](O)[C@@H](O)[C@H]2O)[C@H](C)O)N(C)C1,-17.1% (inactive)
13,CCc1nc(-c2cccc(C)c2)c(-c2ccnc(NC(=O)c3ccccc3)c2)s1,-91.2% (active)
14,CN(CCOc1ccc(NS(C)(=O)=O)cc1)CCc1ccc(NS(C)(=O)=O)cc1,-7.15% (inactive) and -5.58% (inactive)
15,C[C@]12CC[C@@H]3c4ccc(O)cc4CC[C@H]3[C@@H]1CCC2=O,-66.6% (inactive) and -57.7% (inactive)
16,COc1cc(/C=C/C(=O)N2CCN(CC(=O)NC(C)C)CC2)cc(OC)c1OC,-0.924% (inactive)
17,CCCCCN=c1ccn(Cc2ccccc2)c2ccccc12,-3.35% (inactive)
18,COc1ccc(CCCOC(Cn2ccnc2)c2ccc(OC)cc2)cc1 (stereo not drawn),-72.3% (active)
19,CC(=O)N1CCN(CCOc2ccc(C3CCN(C4=Nn5c(nnc5C(F)(F)F)CC4)CC3)cc2)CC1,7.85% (inactive)
20,O=C(Nc1ccc([N+](=O)[O-])cc1O)Nc1ccccc1Br,-48.5% (inactive) and -4.88% (inactive)
21,O=C(O)CCc1cc(C(=O)c2ccc(OC3CCCC3)cc2O)ccc1OCc1ccc2c(=O)[nH]oc2c1,6.19% (inactive)
